# In PubChem BioAssay AID1963315 (National Center for Advancing Translational Sciences (NCATS), 2024):
# Inconclusive results are not listed. Entries that show only a call come without a potency. Active and inactive are the calls of the source. Calls come from the whole dose curve.
# Biological target: Tyrosine-protein kinase ABL1 (Homo sapiens) (UniProt P00519)
# Assay: ABL1 kinase (ABL1-N-HiBiT) SDR gain of signal screen
# Settings: Purified ABL1-N-HiBiT enzyme, Nano-Glo HiBiT luminescence, 30 min compound incubation; series mostly up to 32.9 µM
# In short: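 Gain-of-signal luminescence after Nano-Glo HiBiT detection (10 min, room temperature) measures compound binding to 10 nM ABL1-N-HiBiT, which had been incubated 30 min with compound at room temperature, light-protected, without ATP.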
# Chain of Tyrosine-protein kinase ABL1 (Homo sapiens) (P00519 whole entry, looked up): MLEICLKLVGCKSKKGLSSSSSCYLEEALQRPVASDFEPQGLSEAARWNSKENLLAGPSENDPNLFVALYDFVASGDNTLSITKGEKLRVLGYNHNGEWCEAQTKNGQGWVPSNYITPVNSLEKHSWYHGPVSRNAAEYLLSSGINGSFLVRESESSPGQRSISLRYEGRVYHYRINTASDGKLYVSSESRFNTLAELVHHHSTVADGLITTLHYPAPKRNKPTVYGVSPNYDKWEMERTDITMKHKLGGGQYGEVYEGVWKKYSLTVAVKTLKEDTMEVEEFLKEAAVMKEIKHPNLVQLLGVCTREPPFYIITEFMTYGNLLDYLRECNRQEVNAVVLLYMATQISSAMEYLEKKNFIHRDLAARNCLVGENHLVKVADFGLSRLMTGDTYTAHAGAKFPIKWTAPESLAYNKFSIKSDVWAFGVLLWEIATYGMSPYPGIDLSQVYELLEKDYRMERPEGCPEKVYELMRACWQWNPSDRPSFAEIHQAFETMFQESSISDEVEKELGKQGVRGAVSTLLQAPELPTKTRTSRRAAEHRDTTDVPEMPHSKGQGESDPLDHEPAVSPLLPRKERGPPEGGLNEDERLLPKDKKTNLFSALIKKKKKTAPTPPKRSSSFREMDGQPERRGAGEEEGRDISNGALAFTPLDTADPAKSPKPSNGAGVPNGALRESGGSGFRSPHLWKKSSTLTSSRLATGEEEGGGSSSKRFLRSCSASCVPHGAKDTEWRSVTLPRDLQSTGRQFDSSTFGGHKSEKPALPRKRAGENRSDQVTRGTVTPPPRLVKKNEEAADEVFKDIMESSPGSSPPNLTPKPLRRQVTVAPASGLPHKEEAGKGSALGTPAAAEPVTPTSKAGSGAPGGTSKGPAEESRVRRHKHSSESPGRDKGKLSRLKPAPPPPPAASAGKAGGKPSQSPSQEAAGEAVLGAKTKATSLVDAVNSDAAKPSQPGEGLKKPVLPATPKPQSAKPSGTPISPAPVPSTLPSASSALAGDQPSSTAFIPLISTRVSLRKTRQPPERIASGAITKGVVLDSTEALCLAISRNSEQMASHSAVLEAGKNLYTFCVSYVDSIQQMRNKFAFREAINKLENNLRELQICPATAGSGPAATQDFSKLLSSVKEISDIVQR
row,SMILES,Potency
1,COc1cc2ncnc(-n3nc(-c4ccccn4)nc3N)c2cc1OC,111 nM (active)
2,c1cc(-c2cc(C3CCNCC3)[nH]n2)ccn1,inactive
3,COc1ccc(-n2c(C)c([N+](=O)[O-])c3ccc(O)cc32)cc1,inactive
